# Results from PubChem BioAssay (NCATS).
# Results filed as inconclusive are left out. A number with no mark means an inactive call. The source made the active and inactive calls. The call rests on the fitted dose curve; in most records, active means well fitted cell-killing curve with a large enough effect; inconclusive means small, poorly fitted or top-dose-only effect, or effect the other way; inactive means no such curve, though single readings can be large or run the other way.
# Assay: Viability qHTS for spleen associated tyrosine kinase inhibitor (SYKi) drug resistant MV4-11 cells (AID 1963824); further: nearly all actives have a fitted effect of over 35% in size
# Details: SYKi-resistant MV4-11 viability, CellTiter-Glo, 72 h; series mostly up to 45 µM
# Procedure, shortened: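 SYK-inhibitor-resistant MV4-11 AML cells were seeded at 500 per well onto compound and cultured 72 hours (37 °C, 5% CO2). CellTiter-Glo was then added, and after 10 min at room temperature, luminescence gave viability.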
# Potency means the concentration at half of the fitted maximal effect.
Compound,Potency,"viability, % of control"
C=C[C@@]1(C)CCC2=C([C@H]1OC(C)=O)[C@H](OC(C)=O)CC1[C@](C)(C(=O)OC)CC[C@H](OC(C)=O)[C@]21C (some centres undefined),inactive,–
C[C@@H]1[C@H]2[C@H](O[C@@H]3O[C@H](CO)[C@@H](O)[C@H](O)[C@H]3O)OC=C(C(=O)O)[C@H]2C[C@@H]1OC(=O)/C=C/c1ccc(O)cc1,inactive,–
N#Cc1cccnc1N1CCN(C(=O)c2cccc(Cc3n[nH]c(=O)c4ccccc34)c2)CC1,0.186 µM (active),–
Nc1ncnc2c1nc(N)n2[C@@H]1O[C@H](CO)[C@@H](O)[C@H]1O,0.517 µM (active),–
COc1cc2ncnc(Nc3ccc(Oc4ccccc4)cc3)c2cc1OC,0.291 µM (active),–
CC1(C)CCC2(C(=O)OC3OC(CO)C(O)C(O)C3O)CCC3(C)C(=CCC4C5(C)CCC(OC6OC(C(=O)O)C(OC7OC(CO)C(O)C(O)C7O)C(OC7OC(CO)C(O)C(O)C7O)C6O)C(C)(C)C5CCC43C)C2C1 (centres undefined),–,109% [at 9.25 µM]
C/C=C1\[C@H](O[C@@H]2O[C@H](CO)[C@@H](O)[C@H](O)[C@H]2O)OC=C2C(=O)OCCc3ccc(O)c(c3)Oc3ccc(cc3)CCOC(=O)C[C@H]21,3.85 µM (active),–
N#CC(CCCN1CCC(O)(c2ccc(Cl)cc2)CC1)(c1ccccc1)c1ccccc1,5.8 µM (active),–
C=CCN1C[C@H](C(=O)N(CCCN(C)C)C(=O)NCC)CC2c3cccc4[nH]cc(c34)C[C@H]21 (some centres undefined),16.6 µM (active),–
C=C1C(=O)O[C@@H]2C[C@]3(C)[C@@H](CCC(C)=O)[C@@H]3C[C@H]12,18.4 µM (active),–
CC(=O)[C@@H]1C[C@H](C(C)(C)O[C@@H]2O[C@H](CO)[C@@H](O)[C@H](O)[C@H]2O)CC[C@@]2(CO)OC(=O)C[C@@H]12,inactive,–
COc1ccc(N2CCN(C(=O)c3cc4c(s3)-c3ccccc3S(=O)(=O)C4)CC2)cc1,inactive,–
CC(=O)c1cc(C(=O)N[C@@H](C)Cn2ccc(-c3ccc(C#N)c(Cl)c3)n2)[nH]n1,14.6 µM (active),–
COc1ccc(-c2csc(NC(=O)[C@H]3CCCCN3S(=O)(=O)c3ccc(C)cc3)n2)cc1,5.17 µM (active),–
C#CCOc1ccc2c(c1)c(-c1ccc(C(C)C)cc1)nc(=O)n2C(C)C,9.2 µM (active),–
CC(=O)C1=C(C)N(c2cccc(C(F)(F)F)c2)C(=O)N[C@H]1c1ccc(C#N)nc1,–,87% [at 9.25 µM]
COc1cc(O)c(C(=O)CCc2ccc(O)cc2)c(O[C@@H]2O[C@H](CO)[C@@H](O)[C@H](O)[C@H]2O)c1,11.2 µM (active),–
C[C@H]1CC[C@@]2(OC1)O[C@H]1CC3C4CC[C@H]5C[C@@H](O)CC[C@]5(C)C4CC(=O)[C@]3(C)[C@H]1[C@@H]2C (some centres undefined),inactive,–
C=CCc1ccc(O[C@@H]2O[C@H](CO[C@@H]3O[C@@H](C)[C@H](O)[C@@H](O)[C@H]3O)[C@@H](O)[C@H](O)[C@H]2O)cc1,inactive,–
CCOC(=O)Nc1nc2ccccc2[nH]1,10.3 µM (active),–

Compound,Potency,"viability, % of control"
CN(C)c1nc(NC2CCC(NCCc3ccc(Br)cc3OC(F)(F)F)CC2)nc2ccccc12 (centres undefined),0.651 µM (active),–
COc1c(C(C)C)c(O)c(O)c2c1C(OC)[C@H]1OC(=O)[C@@]23CCCC(C)(C)[C@H]13 (some centres undefined),14.3 µM (active),–
C=C1C(=O)OC2CC(C)=C(C(C)CCCOC(C)=O)C(OC(=O)CC(C)CC)C12 (centres undefined),2.52 µM (active),–
C=C1CC2C(C)(CCC(=O)O)C(C(C)(C)O)CCC2(C)C2C(=O)OC(C)(C(=O)OC)C(=O)C12C (centres undefined),inactive,–
CC12CC(O)C(O)C=C1c1cc(O)cc(O)c1C(=O)O2 (centres undefined),inactive,–
CC(C)(C)c1ccc(C(=O)Nc2cc(Cl)c(Br)cc2C(=O)O)cc1,16.4 µM (active),–
CC1=C(CO)C2(C)CCCC(C)(C)C2C(O)C1O (centres undefined),inactive,–
CC(=O)O[C@H]1C(=O)[C@@]2(C)[C@H]([C@H](OC(=O)c3ccccc3)[C@]3(O)C[C@H](OC(=O)[C@H](O)[C@@H](NC(=O)c4ccccc4)c4ccccc4)C(C)=C1C3(C)C)[C@]1(OC(C)=O)CO[C@@H]1C[C@@H]2O,0.0044 µM (active),–
CC1(C)CC23[C@@H]4CC(=O)[C@@H]2COC(=O)[C@@H]3CC[C@H]41,1.64 µM (active),–
CC(=O)N[C@H](Cc1ccc2ccccc2c1)C(=O)N[C@H](Cc1ccc(Cl)cc1)C(=O)N[C@H](Cc1cccnc1)C(=O)N[C@@H](CO)C(=O)N[C@@H](Cc1ccc(O)cc1)C(=O)N[C@H](CCCNC(N)=O)C(=O)N[C@@H](CC(C)C)C(=O)N[C@@H](CCCN=C(N)N)C(=O)N1CCC[C@H]1C(=O)N[C@H](C)C(N)=O,inactive,–
CC(C)n1cnc2c(-c3cnc(N)nc3)nc(N3CCOCC3)nc21,3.17 µM (active),–
COC1OC(=O)C2=C1C1(C)CCCC(C)(C)C1CC2O (centres undefined),inactive,–
CC1(C)CC[C@]2(C(=O)O[C@@H]3O[C@H](CO[C@@H]4O[C@H](CO[C@@H]5O[C@H](CO)[C@H](O)[C@H](O)[C@H]5O)[C@@H](O)[C@H](O)[C@H]4O)[C@@H](O)[C@H](O[C@@H]4O[C@H](CO)[C@@H](O)[C@H](O)[C@H]4O)[C@H]3O)[C@H](O)C[C@]3(C)C(=CCC4[C@@]5(C)CC[C@H](O[C@@H]6OC[C@@H](O)[C@H](O)[C@H]6O)[C@@](C)(C(=O)O)C5CC[C@]43C)[C@@H]2C1 (some centres undefined),–,90.5% [at 9.25 µM]
[2H]C([2H])([2H])C(OC(=O)[C@H](C)N[P@](=O)(OC[C@H]1O[C@@H](n2ccc(=O)[nH]c2=O)[C@](C)(F)[C@@H]1O)Oc1ccccc1)C([2H])([2H])[2H],9.2 µM (active),–
CC(C)n1cnc2c(NCc3cccc(C(F)(F)F)c3)ncnc21,20.6 µM (active),–
C=C1CC2C3(C)C(O)CC(=O)C(C)(C)C3C(O)C(OC(C)=O)C2(C)C2C(=O)OC(C)(C(=O)OC)C(=O)C12C (centres undefined),6.32 µM (active),–
O=C1Cc2c([nH]c3ccc([N+](=O)[O-])cc23)-c2ccccc2N1,0.502 µM (active),–
Cc1ccc(NS(=O)(=O)c2cc3c(cc2N(C)C)CCC(=O)N3)cc1C,18.4 µM (active),–
CCn1c(-c2nonc2N)nc2cncc(C(=O)N3CC[C@H](N)C3)c21,8.2 µM (active),–
